This is an account of results in PubChem BioAssay (Tox21).

Values joined by “and” are separate entries in the source; they are usually repeats but may differ in a detail not shown here. Equal values may be shown once. A structure can be active in one record and inactive in another. Active and inactive are the calls of the source. Unless noted, calls follow the shape of the dose curve; as a rule, active = well fitted curve in the direction sought with a large enough effect in the repeat runs; inconclusive = weak or mixed curves; inactive = no such curve, though single readings can be large; an effect the other way counts as inactive or inconclusive.

A short description of experiment [1]: qHTS assay to identify small molecule antagonists of the glucocorticoid receptor (GR) signaling pathway - cell viability counter screen (AID 720693). Also: nearly all actives have a fitted effect of over 55% in size. Also: potency is read from the fitted curve at half-maximal effect. Background: Quantitative high-throughput screening tests each substance at several concentrations.
The nature of experiment [2]: qHTS assay for identifying genotoxic compounds that show differential cytotoxicity against isogenic chicken DT40 cell lines with known DNA damage response pathways - wild type cell line (AID 743012). Also: nearly all actives have a fitted effect of over 60% in size. Also: potency is read from the fitted curve at half-maximal effect. Summed up:
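First, wild type DT40 cells were plated at 300 per well and equilibrated about 0.5 h at 37 C/5% CO2. Next, compounds in DMSO were added and exposure lasted 40 h. Finally, CellTiter-Glo was added for 30 min at room temperature and luminescence recorded.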

Experiment [3] is described as follows: qHTS assay for identifying genotoxic compounds that show differential cytotoxicity against isogenic chicken DT40 cell lines with known DNA damage response pathways - Rev3 mutant cell line (AID 743014). Also: nearly all actives have a fitted effect of over 55% in size. Also: potency is read from the fitted curve at half-maximal effect.
Experiment [4] is described as follows: qHTS assay for identifying genotoxic compounds that show differential cytotoxicity against isogenic chicken DT40 cell lines with known DNA damage response pathways - Rad54/Ku70 mutant cell line (AID 743015). Also: nearly all actives have a fitted effect of over 60% in size. Also: potency is read from the fitted curve at half-maximal effect.
A short description of experiment [5]: qHTS assay to identify small molecule antagonists of the androgen receptor (AR) signaling pathway - cell viability counter screen (AID 743033; also: nearly all actives have a fitted effect of over 45% in size).
Experiment [6] is described as follows: qHTS assay to identify small molecule antagonists of the androgen receptor (AR) signaling pathway using the MDA cell line - cell viability counter screen (AID 743041; also: nearly all actives have a fitted effect of over 45% in size). Summed up: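 Same-well cytotoxicity was assessed by CellTiter-Fluor in MDA-kb2 AR-luc cells after 16 h of compound treatment under R1881 agonism.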
The nature of experiment [7]: qHTS assay to identify small molecule antagonists of the thyroid receptor (TR) signaling pathway - cell viability counter screen (AID 743064). Also: nearly all actives have a fitted effect of over 50% in size. Also: potency is read from the fitted curve at half-maximal effect. Summed up:
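Fluorescence from CellTiter-Fluor, added after 23.5 h exposure at 37 °C, reported viability of GH3.TRE-Luc cells co-treated with compound and 1 nM T3. Measured in the same wells as the luciferase TR readout.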

Experiment [8] in a line: qHTS assay to identify small molecule antagonists of the thyroid receptor (TR) signaling pathway (AID 743065). Also: nearly all actives have a fitted effect of over 55% in size. Also: potency is read from the fitted curve at half-maximal effect. The procedure, abridged:
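GH3.TRE-Luc rat pituitary cells (two TREs driving luciferase) were dosed with compound, then stimulated with 1 nM T3 (final) for 23.5 h at 37 C. ONE-Glo luminescence was the read-out, with CellTiter-Fluor fluorescence as the cytotoxicity counter-screen.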

Experiment [9] relates to thyroid hormone receptor (rat, GH3 cells). Nature of the experiment: qHTS assay to identify small molecule agonists of the thyroid receptor (TR) signaling pathway (AID 743066; calls by dose curve; also: potency is read from the fitted curve at half-maximal effect).
A short description of experiment [10]: qHTS assay to identify small molecule antagonists of the estrogen receptor alpha (ER-alpha) signaling pathway - cell viability counter screen (AID 743074; calls by dose curve;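 also: HEK293 cells carrying ER-alpha-UAS-bla reporter stimulated with 17beta-estradiol; nearly all actives have a fitted effect of over 45% in size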; also: potency is read from the fitted curve at half-maximal effect).
Experiment [11] can be described thus: qHTS assay to identify small molecule antagonists of the estrogen receptor alpha (ER-alpha) signaling pathway using the BG1 cell line - cell viability counter screen (AID 743081).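 Also: compound given together with 17beta-estradiol as the ER stimulus; nearly all actives have a fitted effect of over 45% in size.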 Also: potency is read from the fitted curve at half-maximal effect.
In experiment [12] the target is Aromatase (Homo sapiens) (UniProt P11511). Put plainly: qHTS assay to identify aromatase inhibitors (AID 743083). Also: series mostly up to about 70 µM; nearly all actives have a fitted effect of over 55% in size.
Aromatase (Homo sapiens), sequence (P11511 whole entry, looked up): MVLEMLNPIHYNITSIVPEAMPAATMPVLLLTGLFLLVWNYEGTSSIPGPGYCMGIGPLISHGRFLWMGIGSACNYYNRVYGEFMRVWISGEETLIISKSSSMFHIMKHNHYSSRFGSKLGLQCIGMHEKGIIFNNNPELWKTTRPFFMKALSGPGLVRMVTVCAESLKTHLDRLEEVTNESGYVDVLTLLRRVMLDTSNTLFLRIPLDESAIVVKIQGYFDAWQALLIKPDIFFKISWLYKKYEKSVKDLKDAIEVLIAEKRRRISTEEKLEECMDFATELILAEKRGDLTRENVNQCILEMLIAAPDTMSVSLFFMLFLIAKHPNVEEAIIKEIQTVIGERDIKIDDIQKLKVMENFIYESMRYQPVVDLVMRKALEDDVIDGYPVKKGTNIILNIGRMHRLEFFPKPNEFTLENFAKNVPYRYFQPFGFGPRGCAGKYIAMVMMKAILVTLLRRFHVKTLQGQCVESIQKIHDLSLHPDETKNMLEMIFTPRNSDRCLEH
Experiment [13] concerns the target Estrogen receptor (Homo sapiens) (UniProt P03372). Put plainly: qHTS assay to identify small molecule antagonists of the estrogen receptor alpha (ER-alpha) signaling pathway (AID 743069; active = well fitted curve in the direction sought with a large enough effect in the signal ratio in the repeat runs, not every such curve was filed as active; inconclusive = weak or mixed curves, or effect the other way; inactive = no such curve, though single readings can be large or run the other way; the % refers to the signal ratio; also: potency is read from the fitted curve at half-maximal effect). The procedure, abridged: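 Reporter cells (ER-alpha-bla, HEK293 background) are conditioned overnight in stripped-serum medium (2% charcoal-stripped FBS). Compound and 17beta-estradiol exposure runs 18 hr at 37C, 5% CO2.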

Experiment [14] shares this target. Put plainly: qHTS assay to identify small molecule agonists of the estrogen receptor alpha (ER-alpha) signaling pathway (AID 743075; calls by dose curve;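 also: HEK293 GripTite cells with ER-alpha and UAS-driven beta-lactamase reporter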).
The target is the same in experiment [15]. Nature of the experiment: qHTS assay to identify small molecule agonists of the estrogen receptor alpha (ER-alpha) signaling pathway using the BG1 cell line (AID 743079). Also: nearly all actives have a fitted effect of over 20% in size. Also: potency is read from the fitted curve at half-maximal effect.
A short description of experiment [16]: qHTS assay to identify small molecule antagonists of the estrogen receptor alpha (ER-alpha) signaling pathway using the BG1 cell line (AID 743080; calls by dose curve;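 also: BG1 cells stimulated with 17beta-estradiol alongside compound; series mostly up to about 70 µM; nearly all actives have a fitted effect of over 25% in size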). Summed up:
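After 5 days in phenol-red-free 10% charcoal-stripped FBS medium, BG1-Luc-4E2 cells were seeded, left 24 h at 37 C, co-treated with compounds and 17beta-estradiol for 21.5 h, then assayed for viability and luciferase.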

Estrogen receptor (Homo sapiens), sequence (P03372 whole entry, looked up): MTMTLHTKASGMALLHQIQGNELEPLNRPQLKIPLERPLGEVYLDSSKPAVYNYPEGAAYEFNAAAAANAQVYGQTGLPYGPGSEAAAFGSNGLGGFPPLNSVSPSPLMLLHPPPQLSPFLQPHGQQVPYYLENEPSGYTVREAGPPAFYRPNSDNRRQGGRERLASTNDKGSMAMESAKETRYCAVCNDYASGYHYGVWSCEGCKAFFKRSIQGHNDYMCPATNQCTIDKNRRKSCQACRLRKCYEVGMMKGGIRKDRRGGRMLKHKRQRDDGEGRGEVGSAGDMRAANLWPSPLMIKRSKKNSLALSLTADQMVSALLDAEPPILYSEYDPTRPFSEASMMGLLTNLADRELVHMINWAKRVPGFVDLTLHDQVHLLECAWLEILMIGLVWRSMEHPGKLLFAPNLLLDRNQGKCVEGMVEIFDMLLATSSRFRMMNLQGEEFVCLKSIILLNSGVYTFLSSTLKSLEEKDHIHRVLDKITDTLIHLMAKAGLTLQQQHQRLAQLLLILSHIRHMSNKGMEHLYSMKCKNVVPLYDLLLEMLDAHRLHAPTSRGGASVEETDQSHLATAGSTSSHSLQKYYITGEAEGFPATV

Turning to `O=C(O)CCCCCCCCCCCC(=O)O`, the Potency result in experiment [1], in [2], in experiment [3], in [4], in experiment [5] and in experiment [6] was “inactive” each time. The Potency entry in [7], in experiment [8], in [9], in [11] and in experiment [12] was “inactive” each time. In addition, in experiment [10], the Potency entry was “inactive and 4.36 µM (active)”.

As for `IC(I)I`, the Potency entry in [1], in experiment [2], in experiment [3], in experiment [4], in experiment [5] and in experiment [6] was “inactive” in each case. In addition, the Potency entry in experiment [7], in experiment [8], in experiment [9], in [10], in experiment [11] and in [12] was “inactive” throughout.

Consider `C[C@]12CC[C@@H]3c4ccc(O)cc4CC[C@H]3[C@@H]1CC[C@@H]2O`, for which the Potency in experiment [1] was 24.5 µM (active); in experiment [2] it was 29.8 µM (active) and 61.1 µM (active); in [3], 23.7 µM (active) and 54.4 µM (active) and 54.5 µM (active); in experiment [4], 26.6 µM (active) and 54.5 µM (active); in experiment [8], 27.3 µM (active) and 30.6 µM (active). For the same compound, the Potency entry in experiment [5], in [6], in experiment [7], in experiment [9], in [10] and in experiment [11] was “inactive” throughout. The Potency result in [12] was “inactive”.

In the case of `COCCOCCOCCO`, the Potency result in experiment [1], in experiment [2], in [3], in experiment [4], in experiment [5] and in [6] was “inactive” each time. The Potency result in [7], in [10], in experiment [11] and in experiment [12] was “inactive” each time.

Consider `C=CCOC(=O)C(=C)C`, for which the Potency entry in experiment [1], in experiment [2], in experiment [3], in [4], in experiment [5] and in experiment [6] was “inactive” each time. For the same compound, the Potency result in [7], in experiment [8], in [9] and in [11] was “inactive” each time.

For the compound `Cc1ccc(N)c([N+](=O)[O-])c1`, the Potency result in experiment [1], in experiment [2], in experiment [3], in experiment [4], in experiment [5] and in experiment [7] was “inactive” each time. In addition, the Potency result in experiment [8], in experiment [9], in experiment [13], in experiment [10], in [14] and in experiment [16] was “inactive” each time. Also, the Potency entry in experiment [11] and in experiment [12] was “inactive” each time. In addition, the Potency in [15] was 38.1 µM (active) and inactive.

Take `CC/C=C\C/C=C\C/C=C\CCCCCCCC(=O)O`: the Potency result in experiment [1], in [2], in experiment [5], in experiment [6], in [7] and in experiment [8] was “inactive” in each case. The Potency result in [9], in experiment [10], in experiment [11] and in experiment [12] was “inactive” throughout. In addition, the Potency result in [3] is “inactive and 48.6 µM (active)”; in [4], “inactive and 60.6 µM (active)”.

As for `CC(C)[C@@H]1CC[C@@H](C)CC1=O`, the Potency result in [1], in [2], in [3], in experiment [4], in experiment [5] and in [6] was “inactive” throughout. Further, the Potency entry in experiment [7], in [10], in [11] and in experiment [12] was “inactive” in each case.

Take `CCC(=O)O[C@H]1[C@H](O[C@@H]2[C@@H](C)[C@H](O[C@H]3C[C@@](C)(OC)[C@@H](O)[C@H](C)O3)[C@@H](C)C(=O)O[C@H](CC)[C@@](C)(O)[C@H](O)[C@@H](C)C(=O)[C@H](C)C[C@@]2(C)O)O[C@H](C)C[C@@H]1N(C)C`: the Potency entry in [1], in [5], in experiment [6], in experiment [9], in experiment [10] and in experiment [12] was “inactive” in each case. The Potency is 40.5 µM (active) in experiment [2]; “inactive and 20.3 µM (active)” in experiment [3]; “inactive and 36.1 µM (active)” in experiment [4]; 13.3 µM (active) and 36.1 µM (active) in experiment [7]; 11.9 µM (active) and 36.1 µM (active) in experiment [8]; 26.6 µM (active) and 32.2 µM (active) in [11].

As to `CCCCCCC(C)O` (stereo unspecified), the Potency result in experiment [1], in [2], in [3], in experiment [4], in [5] and in [7] was “inactive” throughout. The Potency result in experiment [8], in [13], in experiment [10], in experiment [14], in experiment [15] and in [16] was “inactive” each time. The Potency result in [11] and in experiment [12] was “inactive” throughout. The Potency in experiment [9] is 55.6 µM (active) and inactive.

Consider `CCCCCC1C(=O)CCC1CC(=O)OC` (stereo unspecified), for which the Potency entry in experiment [1], in experiment [2], in experiment [3], in [4], in [5] and in [7] was “inactive” throughout. Besides, the Potency result in [8], in experiment [9], in experiment [13], in [10], in [14] and in experiment [15] was “inactive” in each case. Further, the Potency result in experiment [16], in [11] and in experiment [12] was “inactive” in each case.

For the compound `O=C(CCCN1CCC(O)(c2ccc(Cl)cc2)CC1)c1ccc(F)cc1`, the Potency result in experiment [1], in experiment [5], in experiment [6], in experiment [10], in [11] and in experiment [12] was “inactive” each time. Also, the Potency in experiment [2] is 5.96 µM (active) and 7.7 µM (active); in [3] it was 3.35 µM (active) and 1.72 µM (active); in experiment [4], 5.96 µM (active) and 1.72 µM (active); in experiment [7], 21.1 µM (active) and 54.5 µM (active); in [8], 26.6 µM (active) and 61.1 µM (active).

Turning to `O=S1(=O)CCCO1`, the Potency entry in experiment [1], in experiment [2], in experiment [3], in experiment [4], in experiment [5] and in experiment [7] was “inactive” throughout. The Potency result in experiment [8], in [9], in experiment [13], in experiment [10], in [14] and in [15] was “inactive” in each case. The Potency result in experiment [16], in experiment [11] and in experiment [12] was “inactive” each time.

Consider `CCCCCCCCCCCCO`, for which the Potency result in experiment [1], in experiment [2], in experiment [3], in experiment [4], in experiment [5] and in experiment [7] was “inactive” throughout. Moreover, the Potency entry in [8], in [9], in experiment [13], in experiment [10], in experiment [14] and in experiment [15] was “inactive” in each case. Further, the Potency result in experiment [16], in experiment [11] and in experiment [12] was “inactive” each time.

As for `Cc1ccc(C(C)(C)C)cc1`, the Potency result in [1], in experiment [2], in [3], in experiment [4], in experiment [5] and in experiment [7] was “inactive” throughout. Also, the Potency entry in experiment [8], in [9], in experiment [13], in [10], in experiment [14] and in [15] was “inactive” each time. For the same compound, the Potency result in experiment [16], in experiment [11] and in [12] was “inactive” in each case.

Turning to `O=[Se](O)O`, the Potency result in experiment [1], in experiment [5], in experiment [7], in experiment [8], in experiment [9] and in experiment [10] was “inactive” throughout. Also, the Potency entry in [14], in experiment [15], in experiment [16] and in experiment [12] was “inactive” throughout. The Potency in experiment [2] was 433 nM (active) and 5.23 µM (active); in [3], 545 nM (active) and 4.16 µM (active); in experiment [4], 244 nM (active) and 2.34 µM (active); in experiment [13], 43.7 µM [inconclusive] (active) and inactive; in experiment [11], 6.87 µM (active) and inactive.

Take `CN(C)/N=N/c1nc[nH]c1C(N)=O`: the Potency entry in experiment [1], in experiment [2], in experiment [3], in [5], in [7] and in [8] was “inactive” throughout. The Potency result in experiment [9], in [13], in [10], in experiment [14], in [15] and in [16] was “inactive” throughout. Moreover, the Potency result in experiment [11] and in experiment [12] was “inactive” in each case. The Potency in experiment [4] was 62 µM (active).
